Experimental data taken from PubChem BioAssay (EPA / NIEHS).
Where “and” joins values, the source holds several entries; their conditions need not be identical. Equal entries are not always repeated. Records with an inconclusive call do not appear. A structure can be active in one record and inactive in another. Calls of active or inactive are those of the source. Rule for the calls: active = hit-call score of the fitted dose curve at least 0.9, where 1 is the maximum; inconclusive = response in the unintended direction; inactive = score below 0.9.

What follows are molecules tested against mouse Peroxisome Proliferator-activated Receptor gamma (PPARg), Pparg (gene 19016) (UniProt P37238) (assay: ATG_mPPARg_XSP2: Attagene TRANS-FACTORIAL Multi-Species (XSP2) HepG2 Assay for mouse Peroxisome Proliferator-activated Receptor gamma (PPARg) (AID 2283830);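 note: hits are gains in reporter mRNA above DMSO so AC50 marks activation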).
Chain of mouse Peroxisome Proliferator-activated Receptor gamma (PPARg), Pparg (gene 19016) (P37238 whole entry, looked up): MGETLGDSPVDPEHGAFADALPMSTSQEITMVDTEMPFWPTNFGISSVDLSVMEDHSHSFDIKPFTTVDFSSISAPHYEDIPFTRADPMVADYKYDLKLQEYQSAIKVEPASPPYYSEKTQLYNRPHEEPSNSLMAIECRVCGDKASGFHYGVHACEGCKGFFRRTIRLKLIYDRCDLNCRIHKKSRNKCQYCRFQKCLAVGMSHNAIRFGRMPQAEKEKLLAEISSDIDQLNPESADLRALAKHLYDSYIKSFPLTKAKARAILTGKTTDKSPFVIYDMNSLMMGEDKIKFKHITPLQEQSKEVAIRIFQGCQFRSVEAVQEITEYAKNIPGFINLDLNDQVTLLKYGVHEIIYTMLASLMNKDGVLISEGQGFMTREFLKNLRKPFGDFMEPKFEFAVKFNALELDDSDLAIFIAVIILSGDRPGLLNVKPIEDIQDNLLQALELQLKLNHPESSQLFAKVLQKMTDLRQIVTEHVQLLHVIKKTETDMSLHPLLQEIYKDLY
Experimental: ATG_XSP2_multi-species_TRANS is a cell-based, multiplexed assay created by modifying the existing Attagene TRANS-FACTORIAL system to include a panel of nuclear receptors from some or all the following species: human (Homo sapiens), mouse (Mus musculus), frog (Xenopus laevis), zebrafish (Danio rerio), chicken (Gallus gallus), and turtle (Chrysemys picta). The […] format uses HepG2, a human liver cell line, with measurements taken at 24 hours after chemical dosing in a 24-well plate. Xsp2 included 3 nM 6-alpha-fluorotestosterone and 1.5 nM norgestrel to stimulate the androgen receptor.ATG_mPPARg_XSP2 is one of 29 assay components measured or calculated from the ATG_XSP2_multi-species_TRANS assay. It is designed to make measurements of mRNA induction, a form of inducible reporter, as detected with fluorescence intensity signals by Reverse transcription polymerase chain reaction (RT-PCR) and Capillary electrophoresis technology.The assay endpoint ATG_mPPARg_XSP2 was analyzed in the positive analysis fitting direction relative to DMSO as the negative control and baseline of activity. Using a type of inducible reporter, measures of mRNA for gain-of-signal activity can be used to understand the reporter gene at the transcription factor-level as they relate to the gene PPARg. Furthermore, this assay endpoint can be referred to as a primary readout, because this assay has produced multiple assay endpoints where this one serves a reporter gene function. To generalize the intended target to other relatable targets, this assay endpoint is annotated to the nuclear receptor intended target family, where the subfamily is non-steroidal.
Human liver HepG2 cells are transiently transfected with multiple reporter transcription units (MRTUs) in 6-well plates using FuGene 6 reagent (Roche; 3 ml FuGene/1 mg DNA). The MRTU constructs are regulated by a cis-regulating element (promoter). […] A major difference between the CIS and TRANS system is that in CIS activities of endogenous TFs are measured, whereas the TRANS assay evaluates changes in activities of exogenous, chimeric NR-Gal4 proteins. […] At the end of 24 hour incubation, total RNA was isolated using TriZol reagent (Invitrogen). The isolated RNA is then reverse-transcribed using oligo(dT) primer and Mo-MLV reverse transcriptase (Invitrogen) with DNAse I (Ambion) treatment for 30 min. The one-tenth of the produced cDNA was amplified by PCR using Taq DNA polymerase (Invitrogen) and two reporter sequence-specific primers. The PCR products were fluorescently labeled by primer extension with 6-arboxyfluorescein (6-FAM) 5'-labeled reporter sequence-specific primer (2 min at 95 C, 20 s at 68 C and 10 min at 72 C) and these products were digested with 5U of HpaI (New England Biolabs) for 2h at 37 C. The fragments were purified using Qiaquick PCR columns (Qiagen), analyzed on an ABI 3130xL genetic analyzer (Applied Biosystems) with peak positions identified by using a set of X-rhodamine (ROX)-labeled MapMarker1000 molecular weight standards (BioVentures). The raw capillary electrophoresis data was processed using Attagraph software (Attagene).
For `O=C1C2(Cl)C3(Cl)C4(Cl)C(Cl)(Cl)C5(Cl)C3(Cl)C1(Cl)C5(Cl)C24Cl` (configuration not stated), the outcome was “inactive”. In the case of `C[C@]12CC[C@H](O)CC1=CC[C@@H]1[C@@H]2CC[C@]2(C)C(=O)CC[C@@H]12`, the outcome is reported as “inactive”. In the case of `Oc1ccc(-c2ccccc2)cc1`, the AC50 is reported as 100 µM (active) and the outcome is reported as “inactive”. With `Clc1ccc(C2(Cn3cncn3)CC(Br)CO2)c(Cl)c1` (configuration not stated) the outcome was “inactive” and the AC50 was 62.7 µM (active). With `COP(=O)(OC)O/C(=C\Cl)c1cc(Cl)c(Cl)cc1Cl` the AC50 was 14.8 µM (active). For `CC(C)C1CCC(Cc2ccc(Cl)cc2)C1(O)Cn1cncn1` (configuration not stated), the AC50 was 10.2 µM (active) and the outcome was “inactive”. For `CC12CC1(C)C(=O)N(c1cc(Cl)cc(Cl)c1)C2=O` (configuration not stated), the outcome was “inactive”. `O=S(=O)(c1ccc(Cl)cc1)c1ccc(Cl)cc1` was tested, and the AC50 was 16.3 µM (active) and 26.8 µM (active). `CC1(C)CCC(Cc2ccc(Cl)cc2)C1(O)Cn1cncn1` (configuration not stated) was tested, and the AC50 was 70.1 µM (active). For `CC(C)(C)c1cc(O)ccc1O`, the AC50 was 70.6 µM (active). With `C[C@H]1CCCC(=O)CCC/C=C/c2cc(O)cc(O)c2C(=O)O1` the outcome was “inactive”. For `C[C@]12CCC(=O)C[C@@H]1CC[C@@H]1[C@@H]2CC[C@]2(C)[C@@H](O)CC[C@@H]12`, the outcome was “inactive”. For `CC(=O)C=C(C)C`, the outcome was “inactive”. `Oc1c(I)cc(I)cc1I` was tested, and the AC50 was 18 µM (active) and 14.1 µM (active).
